# Reference: the supplement of paper PMC8728848
# This is one part of a sample in which the strongest signals are shown more often than they occur.
# B1: PX15642A-pgi-501-20-501 (Parabacteroides gingivalis) (protein)
# chain: CELDRDPEGKDFQQPYTSFVQTKQNRDGLYALLRNTENPRMHFYQELQSDMYCTTITDGNSLAPFVNWDLGILNDHGRADEDEVSGIAGYYFVYNRLNQQANAFVNNTEAALQNQVYKNSTEIANAKSFLAEGKVLQALAIWRLMDRFSFHESVTEVNSGAKDLGVILLKEYNPGYIGPRATKAQCYDYILSRLSEAIEVLPENRESVLYVSRDYAYALRARIYLALGEYGKAAADAKMVVDKYPLIGAADASEFENIYRSDANNPEIIFRGFASATLGSFTATTLNGAAPAGKDIKYNPSAVPFQWVVDLYENEDFRKSVYIAKVVKKDKGYLVNKFLEDKAYRDVQDKPNLKVGARYFSVAEVYLILVESALQTGDTPTAEKYLKALSKARGAEVSVVNMEALQAERTRELIGEGSRLRDMVRWSIPNNHDAFETQPGLEGFANTTPLKAQAPVGFYAYTWEFPQRDRQTNPQLIKNWPI
# Assays:
# Test in all cases: glycan array binding signal (z-score within array); higher = stronger binding
# Conditions in all cases: glycan notation: IUPAC condensed, linker removed
# Fuc(a1-2)Gal(b1-3)GlcNAc = molecular target: Fuc(a1-2)Gal(b1-3)GlcNAc
# Summary of the method: (§1)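 Arrays were curated from the Consortium for Functional Glycomics database, 3228 in total, and kept only where the protein sequence was available. Binding is expressed as a within-array Z-score. This score was averaged across arrays of the same protein sequence at different concentrations or buffers and across linkers, and negative values can be read as non-binding.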
# [1] = molecular target: Fuc(a1-2)Gal(b1-3)GlcNAc(b1-2)Man(a1-3)[Fuc(a1-2)Gal(b1-3)GlcNAc(b1-2)Man(a1-6)]Man(b1-4)GlcNAc(b1-4)[Fuc(a1-6)]GlcNAc
# Summary of the method: as §1
# [2] = molecular target: Fuc(a1-2)Gal(b1-3)GlcNAc(b1-3)GalNAc
# Summary of the method: as §1
# [3] = molecular target: Fuc(a1-2)Gal(b1-3)GlcNAc(b1-3)[Neu5Ac(a2-6)Gal(b1-4)GlcNAc(b1-6)]Gal(b1-4)Glc
# Summary of the method: as §1
# [4] = molecular target: Fuc(a1-2)Gal(b1-4)GlcNAc(b1-6)GalNAc
# Summary of the method: as §1
# [5] = molecular target: Fuc(a1-2)[Gal(a1-3)]Gal(b1-4)GlcNAc(b1-2)Man
# Summary of the method: as §1
# [6] = molecular target: Fuc(a1-2)[Gal(a1-3)]Gal(b1-4)GlcNAc(b1-2)Man(a1-3)[Fuc(a1-2)[Gal(a1-3)]Gal(b1-4)GlcNAc(b1-2)Man(a1-6)]Man(b1-4)GlcNAc(b1-4)GlcNAc
# Summary of the method: as §1
# [7] = molecular target: Fuc(a1-2)[Gal(a1-3)]Gal(b1-4)GlcNAc(b1-3)GalNAc
# Summary of the method: as §1
# [8] = molecular target: Fuc(a1-2)[Gal(a1-3)]Gal(b1-4)GlcNAc(b1-3)[Fuc(a1-2)[Gal(a1-3)]Gal(b1-4)GlcNAc(b1-6)]GalNAc
# Summary of the method: as §1
# [9] = molecular target: Fuc(a1-2)[GalNAc(a1-3)]Gal(b1-4)GlcNAc(b1-2)Man
# Summary of the method: as §1
# [10] = molecular target: Fuc(a1-3)[Gal(b1-4)]GlcNAc(b1-3)GalNAc
# Summary of the method: as §1
# Fuc(a1-4)GlcNAc = molecular target: Fuc(a1-4)GlcNAc
# Summary of the method: as §1
# [11] = molecular target: Gal(a1-3)Gal(b1-4)GlcNAc(b1-2)Man(a1-3)[Gal(a1-3)Gal(b1-4)GlcNAc(b1-2)Man(a1-6)]Man(b1-4)GlcNAc(b1-4)GlcNAc
# Summary of the method: as §1
# [12] = molecular target: Gal(a1-3)[Gal(a1-4)]Gal(b1-4)GlcNAc
# Summary of the method: as §1
# [13] = molecular target: Gal(a1-4)Gal(b1-4)GlcNAc(b1-2)Man(a1-3)[Gal(a1-4)Gal(b1-4)GlcNAc(b1-2)Man(a1-6)]Man(b1-4)GlcNAc(b1-4)GlcNAc
# Summary of the method: as §1
# Gal(b1-3)Gal = molecular target: Gal(b1-3)Gal
# Summary of the method: as §1
# [14] = molecular target: Gal(b1-3)GalNAc(a1-3)[Fuc(a1-2)]Gal(b1-4)Glc
# Summary of the method: as §1
# [15] = molecular target: Gal(b1-3)GlcNAc(b1-6)GalNAc
# Summary of the method: as §1
# Gal(b1-3)GlcNAc6S = molecular target: Gal(b1-3)GlcNAc6S
# Summary of the method: as §1
# [16] = molecular target: Gal(b1-3)[Fuc(a1-4)]GlcNAc
# Summary of the method: as §1
# Gal(b1-4)Gal = molecular target: Gal(b1-4)Gal
# Summary of the method: as §1
# [17] = molecular target: Gal(b1-4)GlcNAc(b1-2)Man(a1-3)[GlcNAc(b1-2)Man(a1-6)]Man(b1-4)GlcNAc(b1-4)GlcNAc
# Summary of the method: as §1
# [18] = molecular target: Gal(b1-4)GlcNAc(b1-2)Man(a1-6)[Man(a1-3)]Man(b1-4)GlcNAc(b1-4)GlcNAc
# Summary of the method: as §1
# [19] = molecular target: Gal(b1-4)GlcNAc(b1-2)[Gal(b1-4)GlcNAc(b1-4)]Man(a1-3)[Gal(b1-4)GlcNAc(b1-2)[Gal(b1-4)GlcNAc(b1-6)]Man(a1-6)]Man(b1-4)GlcNAc(b1-4)GlcNAc
# Summary of the method: as §1
# [20] = molecular target: Gal(b1-4)GlcNAc(b1-2)[Gal(b1-4)GlcNAc(b1-6)]Man(a1-6)[Gal(b1-4)GlcNAc(b1-2)Man(a1-3)]Man(b1-4)GlcNAc(b1-4)[Fuc(a1-6)]GlcNAc
# Summary of the method: as §1
# [21] = molecular target: Gal(b1-4)GlcNAc(b1-3)Gal(b1-4)GlcNAc(b1-2)Man(a1-3)[Gal(b1-4)GlcNAc(b1-3)Gal(b1-4)GlcNAc(b1-2)Man(a1-6)]Man(b1-4)GlcNAc(b1-4)GlcNAc
# Summary of the method: as §1
# [22] = molecular target: Gal(b1-4)GlcNAc(b1-3)Gal(b1-4)GlcNAc(b1-2)[Gal(b1-4)GlcNAc(b1-3)Gal(b1-4)GlcNAc(b1-6)]Man(a1-6)[Gal(b1-4)GlcNAc(b1-3)Gal(b1-4)GlcNAc(b1-2)Man(a1-3)]Man(b1-4)GlcNAc(b1-4)GlcNAc
# Summary of the method: as §1
# [23] = molecular target: Gal(b1-4)GlcNAc(b1-3)Gal(b1-4)GlcNAc(b1-6)[Gal(b1-3)]GalNAc
# Summary of the method: as §1
binder,measurement,setting,value
B1,glycan array binding signal (z-score),Fuc(a1-2)Gal(b1-3)GlcNAc,-0.306
same,glycan array binding signal (z-score),[1],0.224
same,glycan array binding signal (z-score),[2],-0.094
same,glycan array binding signal (z-score),[3],-0.121
same,glycan array binding signal (z-score),[4],2.85
same,glycan array binding signal (z-score),[5],-0.144
same,glycan array binding signal (z-score),[6],0.849
same,glycan array binding signal (z-score),[7],1.21
same,glycan array binding signal (z-score),[8],0.225
same,glycan array binding signal (z-score),[9],-0.848
same,glycan array binding signal (z-score),[10],-0.744
same,glycan array binding signal (z-score),Fuc(a1-4)GlcNAc,2.72
same,glycan array binding signal (z-score),[11],-0.319
same,glycan array binding signal (z-score),[12],6.32
same,glycan array binding signal (z-score),[13],0.38
same,glycan array binding signal (z-score),Gal(b1-3)Gal,0.322
same,glycan array binding signal (z-score),[14],1.53
same,glycan array binding signal (z-score),[15],-0.003
same,glycan array binding signal (z-score),Gal(b1-3)GlcNAc6S,0.706
same,glycan array binding signal (z-score),[16],-0.298
same,glycan array binding signal (z-score),Gal(b1-4)Gal,0.332
same,glycan array binding signal (z-score),[17],0.359
same,glycan array binding signal (z-score),[18],-0.027
same,glycan array binding signal (z-score),[19],0.733
same,glycan array binding signal (z-score),[20],0.317
same,glycan array binding signal (z-score),[21],2.09
same,glycan array binding signal (z-score),[22],2.23
same,glycan array binding signal (z-score),[23],2.71
